# In PubChem BioAssay (NCATS):
# “And” between values parts separate entries of the source, which are not always exact repeats. Identical values can stand only once. Results filed as inconclusive are left out. A call without a number means that no potency is given here. The source made the active and inactive calls. Unless noted, calls follow the shape of the dose curve; as a rule, active = well fitted curve in the direction sought with a large enough effect; inconclusive = small, poorly fitted or top-dose-only effect, or another doubt; inactive = no such curve, though single readings can be large; an effect the other way counts as inactive or inconclusive.
# Legend:
# [1] = target: Voltage-gated inwardly rectifying potassium channel KCNH2 (Homo sapiens) (UniProt Q12809); test: qHTS Assay for Small Molecule Inhibitors of the Human hERG Channel Activity (AID 588834);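 also: lower thallium flux fluorescence means stronger hERG block; nearly all actives have a fitted effect of over 50% in size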; also: potency is read from the fitted curve at half-maximal effect
# Sequence of Voltage-gated inwardly rectifying potassium channel KCNH2 (Homo sapiens) (Q12809 whole entry, looked up): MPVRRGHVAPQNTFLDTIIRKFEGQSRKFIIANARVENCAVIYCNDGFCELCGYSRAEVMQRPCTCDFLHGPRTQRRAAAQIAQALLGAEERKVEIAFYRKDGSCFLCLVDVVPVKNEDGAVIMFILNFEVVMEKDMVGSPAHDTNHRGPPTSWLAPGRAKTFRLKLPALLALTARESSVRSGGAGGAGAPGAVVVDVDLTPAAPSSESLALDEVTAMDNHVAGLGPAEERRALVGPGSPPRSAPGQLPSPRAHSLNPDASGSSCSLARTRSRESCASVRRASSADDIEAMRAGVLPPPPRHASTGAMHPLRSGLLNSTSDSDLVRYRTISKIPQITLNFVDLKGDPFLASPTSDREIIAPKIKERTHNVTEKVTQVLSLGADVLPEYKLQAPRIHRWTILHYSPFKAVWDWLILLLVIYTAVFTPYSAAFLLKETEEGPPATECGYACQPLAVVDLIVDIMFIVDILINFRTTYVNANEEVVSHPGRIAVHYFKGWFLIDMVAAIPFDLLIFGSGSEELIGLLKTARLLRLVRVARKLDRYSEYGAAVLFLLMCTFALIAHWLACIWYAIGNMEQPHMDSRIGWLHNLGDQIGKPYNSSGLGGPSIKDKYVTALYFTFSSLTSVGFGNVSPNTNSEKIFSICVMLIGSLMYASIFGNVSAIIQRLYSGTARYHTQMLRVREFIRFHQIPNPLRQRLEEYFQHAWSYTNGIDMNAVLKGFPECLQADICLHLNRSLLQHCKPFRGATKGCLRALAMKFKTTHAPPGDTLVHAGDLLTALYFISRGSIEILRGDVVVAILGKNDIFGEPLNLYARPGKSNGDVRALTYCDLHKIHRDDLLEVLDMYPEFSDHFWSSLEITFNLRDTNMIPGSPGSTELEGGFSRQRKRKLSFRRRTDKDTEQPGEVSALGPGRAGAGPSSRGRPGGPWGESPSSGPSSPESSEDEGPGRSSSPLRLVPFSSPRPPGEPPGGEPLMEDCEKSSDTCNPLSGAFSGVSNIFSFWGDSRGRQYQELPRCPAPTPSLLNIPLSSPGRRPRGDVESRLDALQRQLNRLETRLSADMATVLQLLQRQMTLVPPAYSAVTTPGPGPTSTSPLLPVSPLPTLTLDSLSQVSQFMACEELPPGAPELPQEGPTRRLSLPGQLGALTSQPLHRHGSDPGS
# Outline: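 Kinetic FDSS fluorescence; U2OS + hERG BacMam (~100 virus particles/cell); FluxOR Tl+ flux; ~10 min cpd; AC50 (Hill).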
# [2] = target: Thyroid hormone receptor beta (Homo sapiens) (UniProt P10828); test: qHTS assay for small molecule agonists of thyroid hormone receptor beta signaling (AID 588545; calls by dose curve)
# Sequence of Thyroid hormone receptor beta (Homo sapiens) (P10828 whole entry, looked up): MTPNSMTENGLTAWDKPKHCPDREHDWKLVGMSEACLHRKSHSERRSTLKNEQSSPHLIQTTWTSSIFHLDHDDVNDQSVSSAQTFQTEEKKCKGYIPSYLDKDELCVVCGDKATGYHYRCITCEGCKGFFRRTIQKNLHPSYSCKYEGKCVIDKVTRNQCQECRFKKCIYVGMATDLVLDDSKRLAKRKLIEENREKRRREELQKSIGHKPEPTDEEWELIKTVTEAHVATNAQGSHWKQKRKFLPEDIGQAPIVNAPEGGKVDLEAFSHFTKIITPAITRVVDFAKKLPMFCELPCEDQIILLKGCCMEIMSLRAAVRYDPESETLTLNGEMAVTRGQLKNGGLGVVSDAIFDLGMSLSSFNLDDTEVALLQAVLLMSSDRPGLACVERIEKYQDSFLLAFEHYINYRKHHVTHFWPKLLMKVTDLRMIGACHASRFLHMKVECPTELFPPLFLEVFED
# Outline: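 Agonist activity was read as beta-lactamase CCF4 fluorescence (405 ex, 460/530 em), scaled between DMSO (0%) and 10 nM T3 (100%), then Hill-fitted for EC50 and efficacy. HEK 293 TR-UAS-bla cells in 2% charcoal/dextran FBS medium were exposed 18 h at 37 C.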
# [3] = target: Peroxisome proliferator-activated receptor gamma (Homo sapiens) (UniProt P37231); test: qHTS assay for small molecule antagonists of peroxisome proliferator-activated receptor gamma signaling (AID 588537; active = well fitted inhibition curve with a large enough effect in the signal ratio, with a control signal flat, not every such curve was filed as active; the % refers to the signal ratio; also: potency is read from the fitted curve at half-maximal effect)
# Sequence of Peroxisome proliferator-activated receptor gamma (Homo sapiens) (P37231 whole entry, looked up): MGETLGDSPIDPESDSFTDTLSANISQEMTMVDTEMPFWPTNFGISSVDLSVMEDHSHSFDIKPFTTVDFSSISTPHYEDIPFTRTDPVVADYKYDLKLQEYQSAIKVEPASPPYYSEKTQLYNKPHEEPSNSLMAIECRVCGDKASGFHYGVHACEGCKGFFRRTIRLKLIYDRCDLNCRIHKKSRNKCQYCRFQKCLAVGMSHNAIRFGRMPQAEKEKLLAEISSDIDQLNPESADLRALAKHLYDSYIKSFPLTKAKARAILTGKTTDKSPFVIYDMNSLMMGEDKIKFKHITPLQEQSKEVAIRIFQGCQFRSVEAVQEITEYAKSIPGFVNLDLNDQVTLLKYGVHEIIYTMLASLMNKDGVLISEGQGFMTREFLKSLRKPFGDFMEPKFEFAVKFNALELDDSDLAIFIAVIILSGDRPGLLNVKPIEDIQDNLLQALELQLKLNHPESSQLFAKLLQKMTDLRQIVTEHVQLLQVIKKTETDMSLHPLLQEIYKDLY
# Outline: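 PPAR-gamma-UAS-bla HEK293 cells (3000/well, 1% charcoal/dextran-stripped FBS) were preincubated 6-6.5 h at 37 C, given titrated compounds, then stimulated with 50 nM rosiglitazone for 16 h. Beta-lactamase activity was read with CCF4 dye; IC50 came from Hill fits.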
# [4] = target: Vitamin D3 receptor (Homo sapiens) (UniProt P11473); test: qHTS assay for small molecule antagonists of vitamin D receptor signaling (AID 588541; calls by dose curve;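 also: receptor activated by calcitriol during compound treatment; series mostly up to about 77 µM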)
# Sequence of Vitamin D3 receptor (Homo sapiens) (P11473 whole entry, looked up): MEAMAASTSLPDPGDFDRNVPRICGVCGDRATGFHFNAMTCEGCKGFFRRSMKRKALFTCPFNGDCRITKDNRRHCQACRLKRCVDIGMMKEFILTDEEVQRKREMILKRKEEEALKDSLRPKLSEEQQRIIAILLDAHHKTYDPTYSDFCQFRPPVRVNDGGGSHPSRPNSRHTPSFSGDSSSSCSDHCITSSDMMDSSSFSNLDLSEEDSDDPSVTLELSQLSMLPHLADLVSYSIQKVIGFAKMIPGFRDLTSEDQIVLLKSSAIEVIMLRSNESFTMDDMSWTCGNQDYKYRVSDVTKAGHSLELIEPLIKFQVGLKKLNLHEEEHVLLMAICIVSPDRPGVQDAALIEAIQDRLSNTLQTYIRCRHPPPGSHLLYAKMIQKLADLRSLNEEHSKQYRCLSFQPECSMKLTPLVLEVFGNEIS
# Outline: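 VDR-UAS-bla HEK293T cells (2000/well, 2% charcoal-stripped FBS) were treated with titrated compounds plus 1-alpha,25-dihydroxyvitamin D3 (50 nM or 3 nM final) for 16 h at 37 C. CCF4 beta-lactamase fluorescence was read; Hill fits gave IC50.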
# [5] = target: Thyroid hormone receptor beta (Homo sapiens) (UniProt P10828); test: qHTS assay for small molecule antagonists of thyroid hormone receptor beta signaling (AID 588547; active = well fitted inhibition curve with a large enough effect in the signal ratio, with a control signal flat, not every such curve was filed as active; the % refers to the signal ratio; also: potency is read from the fitted curve at half-maximal effect;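 as to activity change % (negative = inhibition): cells stimulated with 0.4 nM T3 agonist during compound exposure; series mostly up to about 77 µM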); details: TR-UAS-bla HEK293, beta-lactamase ratio, antagonist mode, 18 h
# Outline: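 TR-UAS-bla GripTite HEK293 cells in 2% charcoal/dextran FBS medium were preincubated 4 h at 37 C, given compound (0.59 nM to 92 uM) plus 0.4 nM T3 (final) for 18 h, then CCF4 for 2 h at RT; Hill fit gave IC50.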
# [6] = target: Luciferin 4-monooxygenase (Photinus pyralis) (UniProt P08659); test: Biochemical firefly luciferase enzyme assay for NPC (AID 624030); also: nearly all actives have a fitted effect of over 70% in size; also: potency is read from the fitted curve at half-maximal effect
# Sequence of Luciferin 4-monooxygenase (Photinus pyralis) (P08659 whole entry, looked up): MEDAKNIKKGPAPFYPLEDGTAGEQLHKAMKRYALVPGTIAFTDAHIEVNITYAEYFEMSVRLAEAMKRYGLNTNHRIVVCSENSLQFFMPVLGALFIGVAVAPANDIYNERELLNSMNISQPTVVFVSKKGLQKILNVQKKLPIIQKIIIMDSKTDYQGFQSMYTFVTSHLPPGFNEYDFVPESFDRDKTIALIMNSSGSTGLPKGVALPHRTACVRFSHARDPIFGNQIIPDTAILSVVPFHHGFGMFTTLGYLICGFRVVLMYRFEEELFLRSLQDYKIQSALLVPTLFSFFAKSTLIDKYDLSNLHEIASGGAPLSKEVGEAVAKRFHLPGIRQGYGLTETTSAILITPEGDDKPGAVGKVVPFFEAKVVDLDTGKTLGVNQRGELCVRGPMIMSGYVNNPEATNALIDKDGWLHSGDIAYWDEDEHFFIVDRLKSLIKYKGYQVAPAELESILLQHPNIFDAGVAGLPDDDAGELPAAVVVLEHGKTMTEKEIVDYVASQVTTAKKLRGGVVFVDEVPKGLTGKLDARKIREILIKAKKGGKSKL
# Outline: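 Counter-screen for direct inhibition of the luciferase enzyme by approved-drug library compounds, run at 10 nM enzyme in 50 mM Tris acetate (final). Luminescence was read within 5 min of enzyme-buffer addition and normalized to PTC124 versus DMSO (0%).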
# [7] = S16 Schwann cell viability assay (CellTiter-Glo assay) (AID 624031); also: nearly all actives have a fitted effect of over 70% in size; also: potency is read from the fitted curve at half-maximal effect
# Outline: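 Counter-screen for cytotoxicity: parental S16 rat Schwann cells lacking the PMP22 reporters, treated 24 h with compound, viability from cellular ATP by CellTiter-Glo luminescence, normalized to DMSO (0%) and no-cell wells.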
# [8] = qHTS assay for small molecule agonists of retinoid X receptor alpha signaling (AID 588544); details: HEK293T RXRa-UAS-bla, beta-lactamase reporter, 18 h; 530 nm emission
# [9] = qHTS assay for small molecule antagonists of retinoid X receptor alpha signaling (AID 588546; active = well fitted inhibition curve with a large enough effect in the signal ratio, with a control signal flat, not every such curve was filed as active; the % refers to the signal ratio;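 also: cells stimulated with 9-cis-retinoic acid as agonist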); details: HEK293T RXRa-UAS-bla, beta-lactamase ratio, antagonist mode; measured here: W530 green channel, cytotoxicity proxy
# Outline: (§1)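 Beta-lactamase reporter inhibition, read as CCF4 fluorescence ratio (ex 405, em 460/530 nm) after 2 h at RT. HEK293T UAS-bla cells, 2500/well, were stimulated with 9-cis-RA at 500 or 100 nM final alongside test compound for 18 h at 37 C.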
# [10] = target: Retinoic acid receptor RXR-alpha (Homo sapiens) (UniProt P19793); test: as above; details: HEK293T RXRa-UAS-bla, beta-lactamase ratio, antagonist mode
# Sequence of Retinoic acid receptor RXR-alpha (Homo sapiens) (P19793 whole entry, looked up): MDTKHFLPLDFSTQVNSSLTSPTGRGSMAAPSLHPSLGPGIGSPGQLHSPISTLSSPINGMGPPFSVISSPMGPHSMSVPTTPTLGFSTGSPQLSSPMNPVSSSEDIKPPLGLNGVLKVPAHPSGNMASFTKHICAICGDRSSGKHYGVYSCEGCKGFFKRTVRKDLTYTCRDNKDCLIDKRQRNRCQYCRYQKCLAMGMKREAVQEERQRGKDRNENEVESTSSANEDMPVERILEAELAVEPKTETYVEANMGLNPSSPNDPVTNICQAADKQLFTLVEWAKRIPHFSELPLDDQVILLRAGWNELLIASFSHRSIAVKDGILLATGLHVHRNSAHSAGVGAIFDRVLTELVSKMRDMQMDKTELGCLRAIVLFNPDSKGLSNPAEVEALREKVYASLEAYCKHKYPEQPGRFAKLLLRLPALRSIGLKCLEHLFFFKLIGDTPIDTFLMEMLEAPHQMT
# Outline: as §1
smiles,measurement,setting,value
NC(=O)c1cccc(N)c1,Potency,[1],inactive
CC(=O)Oc1ccccc1C(=O)Nc1ncc([N+](=O)[O-])s1,outcome,[2],inactive
same,Potency,[1],inactive
CN(C)c1ccc(C(=C2C=CC(=[N+](C)C)C=C2)c2ccc(N(C)C)cc2)cc1,Potency,[3],44.7 µM (active)
same,outcome,[4],inactive
same,outcome,[2],inactive
same,Potency,[5],28.2 µM (active)
same,Potency,[1],10 µM (active) and 12.6 µM (active)
same,Potency,[6],12.8 µM (active)
same,Potency,[7],9.07 µM (active)
C[C@@H](CN1CC(=O)NC(=O)C1)N1CC(=O)NC(=O)C1,Potency,[1],inactive
CC(C)C1CCC(C(=O)N[C@H](Cc2ccccc2)C(=O)O)CC1 (some centres not stated),Potency,[1],inactive
CC(=O)CC(c1ccccc1)c1c(O)c2ccccc2oc1=O (configuration not stated),max response,[8],2.14%
same,max response,[9],-2.55%
same,max response,[10],8.9% (inactive)
same,activity change % (negative = inhibition),[5],9.03% (inactive)
same,Potency,[1],inactive
same,Potency,[6],inactive
Cc1ccnc2c1NC(=O)c1cccnc1N2C1CC1,outcome,[4],inactive
same,max response,[8],12%
same,outcome,[2],inactive
same,max response,[9],-4.35%
same,max response,[10],11.4% (inactive)
same,activity change % (negative = inhibition),[5],-3.97% (inactive)
same,Potency,[1],inactive
same,Potency,[6],inactive
same,Potency,[7],inactive
COc1ccc2cc3[n+](cc2c1OC)CCc1cc2c(cc1-3)OCO2,outcome,[4],inactive
same,outcome,[2],inactive
same,max response,[9],2.18%
same,max response,[10],-28% (inactive)
same,activity change % (negative = inhibition),[5],-20.8% (inactive)
same,Potency,[1],inactive
same,Potency,[6],inactive
same,Potency,[7],inactive
Cc1ncc([N+](=O)[O-])n1CCO,max response,[8],1.6%
same,outcome,[2],inactive
same,max response,[9],-7.09%
same,max response,[10],26.4% (inactive)
same,activity change % (negative = inhibition),[5],-13.7% (inactive)
same,Potency,[1],inactive
same,Potency,[6],inactive
same,Potency,[7],inactive
O=C(O)C1CCCN(CCC=C(c2ccccc2)c2ccccc2)C1 (configuration not stated),Potency,[1],11.2 µM (active)
CC(=O)[C@H]1CC[C@H]2[C@@H]3CCC4=CC(=O)CC[C@]4(C)[C@H]3CC[C@]12C,outcome,[2],inactive
same,Potency,[6],inactive
CC[C@H](C)C(=O)O[C@H]1C[C@@H](C)C=C2C=C[C@H](C)[C@H](CC[C@@H]3C[C@@H](O)CC(=O)O3)[C@H]21,outcome,[4],inactive
same,Potency,[6],inactive
same,Potency,[7],inactive
O=C(O)c1cc(=O)[nH]c(=O)[nH]1,max response,[8],0.884%
same,outcome,[2],inactive
same,max response,[9],2.15%
same,max response,[10],5.81% (inactive)
same,activity change % (negative = inhibition),[5],1.95% (inactive)
same,Potency,[1],inactive
same,Potency,[6],inactive
same,Potency,[7],inactive
CCc1cc(C(N)=S)ccn1,outcome,[4],inactive
same,max response,[8],-5.67%
same,outcome,[2],inactive
same,max response,[9],-0.783%
same,max response,[10],10.8% (inactive)
same,activity change % (negative = inhibition),[5],7% (inactive)
same,Potency,[1],inactive
same,Potency,[6],inactive
O=C(N[C@H](CO)[C@H](O)c1ccc([N+](=O)[O-])cc1)C(Cl)Cl,Potency,[3],inactive
same,max response,[8],-13.6%
same,outcome,[2],inactive
same,max response,[9],-5.3% and -7.21%
same,max response,[10],39.9% (inactive) and -11.1% (inactive)
same,activity change % (negative = inhibition),[5],0.142% (inactive) and 20.5% (inactive)
same,Potency,[6],inactive
CS(=O)(=O)c1ccc([C@@H](O)[C@@H](CO)NC(=O)C(Cl)Cl)cc1,Potency,[1],inactive
CC1=NN(c2ccccc2)C(=O)C1,outcome,[2],inactive
same,max response,[9],3.18%
same,max response,[10],23.1% (inactive)
same,activity change % (negative = inhibition),[5],-16% (inactive) and 3.19% (inactive)
same,Potency,[1],inactive
same,Potency,[6],inactive
same,Potency,[7],inactive
CCN1CCCC1CNC(=O)c1cc(S(N)(=O)=O)ccc1OC (configuration not stated),Potency,[1],10 µM (active)
COc1cc2ncnc(Nc3cccc(Cl)c3)c2cc1OC,Potency,[1],inactive
Cc1cc(NS(=O)(=O)c2ccc(N)cc2)no1,outcome,[4],inactive
same,max response,[8],12.4%
same,outcome,[2],inactive
same,max response,[9],-9.35%
same,max response,[10],6.61% (inactive)
same,activity change % (negative = inhibition),[5],-2.53% (inactive)
same,Potency,[7],inactive
OC(Cn1cncn1)(Cn1cncn1)c1ccc(F)cc1F,Potency,[3],inactive
same,outcome,[4],inactive
same,max response,[8],-28.2%
same,outcome,[2],inactive
same,max response,[9],-2.01%
same,max response,[10],6.23% (inactive)
same,activity change % (negative = inhibition),[5],-14.2% (inactive)
same,Potency,[1],inactive
same,Potency,[6],inactive
same,Potency,[7],inactive
S=P(N1CC1)(N1CC1)N1CC1,Potency,[3],inactive
same,outcome,[4],inactive
same,max response,[8],-19.8%
same,outcome,[2],inactive
same,activity change % (negative = inhibition),[5],-0.913% (inactive)
same,Potency,[1],inactive
same,Potency,[6],inactive
same,Potency,[7],inactive
OCc1ccc(-c2nn(Cc3ccccc3)c3ccccc23)o1,Potency,[1],inactive
NNC(=O)c1ccncc1,Potency,[3],inactive
same,outcome,[4],inactive
same,max response,[8],1.41%
same,outcome,[2],inactive
same,max response,[9],1.75%
same,max response,[10],3.12% (inactive)
same,activity change % (negative = inhibition),[5],10.5% (inactive)
same,Potency,[6],inactive
NC(N)=NC(N)=NCCc1ccccc1,Potency,[3],inactive
same,max response,[8],8.58% and 2.73%
same,outcome,[2],inactive
same,max response,[9],0.584% and 0.821%
same,max response,[10],19.7% (inactive) and -15.5% (inactive)
same,Potency,[1],inactive
same,Potency,[6],inactive
same,Potency,[7],inactive
C[C@]12C=CC(=O)C=C1CC[C@@H]1[C@@H]2C(=O)C[C@@]2(C)[C@H]1CC[C@]2(O)C(=O)CO,outcome,[4],inactive
same,max response,[8],13.7%
same,outcome,[2],inactive
same,max response,[9],4.53%
same,max response,[10],-10.9% (inactive)
same,activity change % (negative = inhibition),[5],-0.0632% (inactive)
same,Potency,[1],inactive
same,Potency,[6],inactive
same,Potency,[7],inactive
Nc1nc(N)c2nc(CNc3ccc(C(=O)NC(CCC(=O)O)C(=O)O)cc3)cnc2n1 (configuration not stated),outcome,[4],inactive
same,Potency,[1],inactive
same,Potency,[6],inactive
same,Potency,[7],inactive
